This note sets out measurements from PubChem BioAssay (NCI).

About 83,000 compounds went through this panel and 20% of them were active in at least one assay; those are over-represented in the sample as a whole.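 Method: cells in 96-well plates; compound added at one concentration; 48 h incubation; percent growth measured; values under 10 scored active.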 Values without a mark were called inactive. Activity calls are given as the source filed them.

The assay has as its system OVCAR-4 ovarian. The assay can be described thus: NCI-60 one-dose screen, 48 h (100 = growth as untreated, 0 = no growth, -100 = all killed). The conditions noted are these: 10 µM unless noted.
In the case of `COc1c(F)ccc(C(=O)Nc2ccc3nc(NC(=O)C4CCCN(S(=O)(=O)C5CC5)C4)sc3c2)c1F` (stereo not drawn), the growth was 38.5%.

Consider `CCOC(=O)C1=C(N)N(c2ccccc2)C2=C(C(=O)CC(C)(C)C2)C1c1ccc(N2CCOCC2)cc1` (stereo not drawn), for which the growth is 101%.

As for `OCC1(CCCc2ccccc2)CCCN(c2nccc3ccccc23)C1` (stereo not drawn), the growth was 32.8%.

For `COc1ccc(/C=N/NC(=O)Cn2nc(Cc3ccc(OC)cc3)c3onc(C)c3c2=O)cc1`, the growth was -9.28% (active).

Turning to `O=[N+]([O-])c1ccc(/C=C/c2nc3ccccc3n3c(=S)[nH]nc23)cc1`, the growth was 82.5%.

Regarding `COC(=O)/C=C/c1cccc2c1C(=O)NC(C)(c1cc3ccccc3oc1=O)N2` (stereo not drawn), the growth was 70%.

Take `CCN(CC)c1ccc(/C=N/Nc2nc(-c3ccc(Br)cc3)cs2)c(O)c1`: the growth was 70.2%.

For `O=C(c1ccccc1)C(c1c[nH]c2ccccc12)c1c[nH]c2ccccc12`, the growth is 51.5%.

Turning to `CC1(C)CC[C@]2(C(=O)Nc3ccc(Br)cc3)CC[C@]3(C)C(=CCC4[C@@]5(C)C[C@@H](O)[C@H](O)[C@@](C)(CO)C5CC[C@]43C)C2C1` (stereo partly drawn), the growth is 5.44% (active).

Regarding `CC(/C=C1\SC(=S)N(CCCC(=O)NC(CC(C)C)C(=O)O)C1=O)=C\c1ccccc1` (stereo not drawn), the growth was 99.8%.

For the compound `Cn1cc(-c2cc(N)n3nc(-c4cn(C)c5ccccc45)cc3n2)c2cc(Br)ccc21`, the growth is -25.6% (active).

In the case of `Cc1ccc(NCC(=O)Cn2cc(COc3ccc(C=Nc4cnc5ccccc5c4)cc3)nn2)cc1`, the growth is 113%.

`Cc1ccc([C@H]2C(C(=O)c3ccc(Cl)cc3)C3(N[C@@H]2c2ccccc2)C(=O)Nc2ccc(Cl)cc23)cc1` (stereo partly drawn): the growth was 57.4%.

For the compound `Cc1cc2nc3c4ccccc4n(CCNCCN(C)C)c3nc2cc1C`, the growth is 33%.

As to `Cc1ccccc1[C@H]1C(C(=O)c2ccc(Cl)cc2)C2(N[C@@H]1c1ccccc1)C(=O)Nc1ccc(Br)cc12` (stereo partly drawn), the growth was 14.6%.

As to `CC(C)c1sc(NC(=O)c2cc(NC(=O)c3cc(NC(=O)c4cscn4)cn3C)cn2C)nc1C(=O)NCCCN(C)C`, the growth was 18.7%.

As to `CC(=O)OC[C@@]1(C)C2CC[C@]3(C)C(CC=C4C5CC(C)(C)CC[C@]5(C(=O)Nc5ccc(C)cc5)CC[C@]43C)[C@@]2(C)C[C@@H](OC(C)=O)[C@@H]1OC(C)=O` (stereo partly drawn), the growth is 40.2%.

Consider `O=C1CC(Sc2n[nH]c(-c3ccncc3)n2)C(=O)N1c1ccc(Br)cc1` (stereo not drawn), for which the growth was 110%.

On to `COc1cc2c3c(n(CCCN4CCC[C@@H]4CO)c(=O)c2cc1OC)-c1cc2c(cc1C3=O)OCO2`, for which the growth is -82.2% (active).

Take `C=C1CCC2C3(C)COC(c4ccc(F)cc4)OC3CCC2(C)C1C/C=C1/C(=O)OCC1O` (stereo not drawn): the growth is 0.389% (active).

On to `Cc1sc(C(NC(=O)OCCn2c([N+](=O)[O-])cnc2C)C(F)(F)Cl)nc1-c1ccc(OC(F)(F)F)cc1` (stereo not drawn), for which the growth was -37.7% (active).

For the compound `CC1[C@H]2[C@H](C[C@H]3[C@@H]4CC=C5c6sc(Nc7ccccc7F)nc6CC[C@]5(C)[C@H]4CC[C@@]32C)O[C@]12CC[C@@H](C)CO2` (stereo partly drawn), the growth was -42.9% (active).

For `O=C(c1ccccc1)c1ccc2nc(-c3cccc(Cl)c3)[nH]c2c1`, the growth was 114%.

With `OCNc1ccc(-n2cnc3cc(-c4ccc(O)cc4)ccc32)cc1C(F)(F)F`, the growth was 55%.

With `CCOC(=O)C(N=Nc1ccc(S(=O)(=O)N=C(N)N)cc1)C(C)=O` (stereo not drawn), the growth is 105%.

Consider `CCOC(=O)/C=C/c1cccc2c1C(=O)NC(C)(c1cc3cc(Cl)ccc3oc1=O)N2` (stereo not drawn), for which the growth is 36.7%.

For the compound `C#CCOc1cc(N(CC)CC)ccc1C(C(=O)NC(C)(C)C)N(C(=O)C1CCc2cc(F)ccc2O1)c1ccc(Br)cc1` (stereo not drawn), the growth is 82.3%.

Turning to `CCCCCCCCc1ccc(C(=O)Nc2ccc(C)cc2C(=O)O)cc1C`, the growth is 102%.

For `C#CCOc1cc(N(CC)CC)ccc1C(C(=O)NC(C)(C)C)N(C(=O)C1CCc2cc(F)ccc2O1)c1ccc(F)c(Cl)c1` (stereo not drawn), the growth was 57.8%.

Consider `CCOC(=O)C1=C(N)N(c2ccccc2)C2=C(C(=O)CC(C)(C)C2)C1c1ccc([N+](=O)[O-])cc1` (stereo not drawn), for which the growth was 97.3%.

For `C=C1CC[C@@H]2[C@]3(C)COC(c4ccccc4)O[C@@H]3CC[C@@]2(C)[C@@H]1C/C=C1/C(=O)OCC1OC(C)=O` (stereo partly drawn), the growth was 0.176% (active).

With `C#C[C@]1(O)CC[C@H]2[C@@H]3CC=C4c5sc(-c6ccc([N+](=O)[O-])cc6)nc5CC[C@]4(C)[C@H]3CC[C@@]21C`, the growth is 46.5%.

With `CN1CCN(/C(=N\c2sc(-c3ccccc3)nc2-c2ccccc2)c2ccccc2)CC1`, the growth was 89.4%.

In the case of `N=C1N=C(SCc2nc3ccccc3[nH]2)NC(=O)/C1=C/c1ccc(Cl)cc1`, the growth is 95.6%.

With `C/C(=N\N=C1/C(=O)Nc2ccc(Cl)cc21)c1ccc2c(c1)Nc1ccccc1S2`, the growth is 15.7%.

On to `Cc1cccc(NC(=O)CN2CCN(c3ncnc4c3cnn4-c3ccccc3)CC2)c1`, for which the growth is 91.4%.

As to `CN(C)CCOc1ccc(C(=O)C2[C@H](c3ccc(Cl)cc3)[C@@H](c3ccccc3)NC23C(=O)Nc2ccccc23)cc1` (stereo partly drawn), the growth is 70.6%.

In the case of `COc1ccc2[nH]cc(-c3nnc(N)nc3-c3cn(C)c4ncc(Br)cc34)c2c1`, the growth is 69.1%.
